HT1080-NT tox: qHTS for induction of synthetic lethality in tumor cells producing 2HG: qHTS for the HT-1080-NT fibrosarcoma cell line. HT-1080-NT fibrosarcoma viability, CellTiter-Glo ATP luminescence, 48 h. Potency, µM (series often up to 46.1 µM), without a hit: top-dose activity, negative = less viability, most hits filed as cytotoxic. hit rate 1.6% among 360,000;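 further: NT is the 2HG producing partner of a matched IDH1 knockdown line; 0% = DMSO-treated cells and -100% = media-only wells without cells; nearly all actives have a fitted effect of over 55% in size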
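Viability of the 2HG-overproducing fibrosarcoma line after 48 hours of compound exposure at 37 degrees C was determined by luminescence with CellTiter-Glo, and concentration-effect curves were then fitted and categorized.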
HT1080 IDH1KD tx: qHTS for induction of synthetic lethality in tumor cells producing 2HG: qHTS for the HT-1080-IDH1KD cell line; HT-1080 IDH1 knockdown viability, ATP luminescence, 48 h; Potency, µM (series often up to 46.1 µM), without a hit: top-dose activity, negative = toxicity, actives largely listed as cytotoxic; hit rate 2% among 360,000; AID 686971, 2013;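 further: 0% = DMSO wells and -100% = cell-free medium wells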
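IDH1KD HT-1080 cells, 750/well, RPMI + 5% FBS; compound pinned after 2 h settling; 48 h, 37 °C; CellTiter-Glo luminescence; % activity normalised to DMSO and no-cell wells; curves fitted, classed by r2 and efficacy.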
HepG2 tox: qHTS for Inhibitors of TGF-b: Cytotox Counterscreen; HepG2 CAGA-GFP viability, ATP luminescence, 18 h; Potency, µM (highest dose often 46.1 µM), without a hit: top-dose activity change, negative = cytotoxicity, usual class: cytotoxic; hit rate 0.76% among 410,000; AID 588856, 2011
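CellTiter-Glo luminescence gave cytotoxicity after 18 hours at 37 degrees C. The cells were HepG2 CAGA-GFP in 1% FBS DMEM, stimulated with 500 pg/mL TGF-beta after compound addition. %Activity was normalised to no-cell wells (complete cell-killing) and DMSO (no toxicity), and curves were fitted and classified.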
TGFb SMAD3 inh: qHTS for Inhibitors of TGF-b; HepG2 CAGA-GFP TGF-b/SMAD3 reporter, GFP fluorescence, 18 h; TGF-beta stimulated, 500 pg/mL final; Potency, µM (titrated, usually from 46.1 µM), inactives show at the top dose activity, negative = inhibition, actives largely listed as inhibitors; hit rate 1.2% among 410,000; AID 588855, 2011; further: on the % scale 0 is the no-effect control and ±100 the full control effect; nearly all actives have a fitted effect of over 65% in size
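Read-out: total well GFP (ex488/em500-530) summed from mean per-cell fluorescence. Cells: HEPG2 CAGA-GFP, 1% FBS DMEM, 18 h at 37 degrees C with 500 pg/mL final TGF-beta. Unstimulated wells served as the full-inhibition control; stimulated DMSO wells = 0%.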
DT40 TDP1 CPT: qHTS for Inhibitors of human tyrosyl-DNA phosphodiesterase 1 (TDP1): qHTS in cells in presence of CPT. hit rate 12% among 420,000. Potency, µM (series often up to 46.2 µM), for the others: at the highest dose activity change, negative = growth inhibition, usual class: inhibitors. chicken DT40 Tdp1-/-;hTDP1 cells + 20 nM CPT, ATP luminescence, 48 h. AID 686979, 2013; further: on the % scale 0 is the no-effect control and ±100 the full control effect; nearly all actives have a fitted effect of over 55% in size
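Chicken DT40 Tdp1-/- cells complemented with human TDP1, 400 cells/well, exposed to compounds plus 20 nM camptothecin for at least 48 h at 37 C; viability read as ATP content by CellTiter-Glo luminescence.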
TDP1 cell noCPT: qHTS for Inhibitors of human tyrosyl-DNA phosphodiesterase 1 (TDP1): qHTS in cells in absence of CPT. hit rate 15% among 420,000. AID 686978, 2013. Potency, µM (titrated, usually from 46.2 µM), for the others: at the highest dose activity change, negative = growth inhibition, hits mostly inhibitors. DT40 Tdp1-/- hTDP1 cells, no CPT, ATP luminescence, 48 h; further: on the % scale 0 is the no-effect control and ±100 the full control effect; nearly all actives have a fitted effect of over 55% in size
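Cells were dispensed at 400 per well, compounds added by pin tool, plates incubated ≥48 hr at 37 °C, then CellTiter-Glo added for 30 min at room temperature before luminescence reading. Line: DT40 Tdp1-/- complemented with hTDP1; camptothecin omitted.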
Starred values were filed as active, the others as inactive; ? = inconclusive; . = no result shown. This is a sample that favours compounds with a hit; in the whole collection about 17% have one here. The call rests on the fitted dose curve; in most records, active means well fitted curve in the direction sought with a large enough effect; inconclusive means small, poorly fitted or top-dose-only effect, or another doubt; inactive means no such curve, though single readings can be large; an effect the other way counts as inactive or inconclusive. Potency means the concentration at half of the fitted maximal effect.

SMILES	HT1080-NT tox	HT1080 IDH1KD tx	HepG2 tox	TGFb SMAD3 inh	DT40 TDP1 CPT	TDP1 cell noCPT
Cc1ccc2c(C)c(C(=O)NCC(c3ccc(Cl)cc3)N3CCOCC3)oc2c1 (centres undefined)	.	.	-1.4%	?	14.6µM*	11.6µM*
COC(=O)c1ccc(CSc2nc3ccccc3c(=O)n2-c2ccc(OC)c(OC)c2)o1	6.0%	-20.5%	-10.2%	-15.5%	16.4µM*	?
Cc1cc(=O)n(CC(=O)NCCN2CCOCC2)c2c1c(C)nn2-c1ccccc1	?	-9.3%	-7.6%	1.6%	-9.4%	12.0%
CCOC(=O)c1cccc(NC(=O)CCc2c(C)nn(-c3ccc(N4CCOCC4)nn3)c2C)c1	.	.	0.1%	?	29.1µM*	?
COc1ccc(OC)c(/C=N/NC(=O)CCc2c(C)n[nH]c2C)c1	6.9%	8.0%	-8.9%	-23.8%	-13.3%	-27.0%
Cc1ccc(Nc2nc(C)cc(C)c2C(N)=O)c(C)c1	-0.9%	-2.0%	-21.0%	?	?	6.51µM*
CC1C/C(=N/NC(=O)c2cccc(F)c2)c2ccc(O)cc2C1 (centres undefined)	9.1%	5.1%	-30.0%	20.7%	22.4µM*	?
Cc1c(Cl)cccc1NC(=O)CN1C(=O)COc2ccc(S(=O)(=O)Nc3ccccc3)cc21	.	.	-19.7%	10µM*	?	?
Cn1cc(S(=O)(=O)N2CCCC2)cc1C(=O)NCCc1ccccc1	19.6%	-1.5%	-11.4%	3.5%	?	?
COc1nnc(-c2ccc(C)c(S(=O)(=O)NCC3CCCO3)c2)c2ccccc12 (centres undefined)	-14.0%	-11.0%	9.2%	-8.5%	?	?
COc1ccc(CNC(=O)COC(=O)CCn2c(C)csc2=O)cc1OC	16.6%	13.7%	4.2%	6.8%	-10.1%	-25.4%
CCC(C)(C)NC(=O)CN(Cc1ccccc1Cl)C(=O)CCC(=O)Nc1cc(C)ccn1	-15.4%	-11.6%	-1.0%	-0.3%	-2.2%	-14.1%
Cc1cccc(Nc2nnc(-c3ccc(C)c(S(=O)(=O)NCC4CCCO4)c3)c3ccccc23)c1 (centres undefined)	.	.	-0.3%	?	23.1µM*	6.51µM*
C/C(=N\NC(=S)Nc1ccccc1C)c1cc2ccccc2o1	-9.2%	-0.5%	-5.8%	?	4.11µM*	5.17µM*
COc1ccccc1N1CCN(S(=O)(=O)CCNC(=O)c2cc(OC)c(OC)c(OC)c2)CC1	?	?	-10.0%	-29.2%	?	?
COc1ccc(NC(=O)Cc2csc(COc3cccc(C)c3)n2)cc1OC	.	.	-25.2%	-0.2%	18.4µM*	25.9µM*
COc1cc(CCC(=O)Nc2cccc(C(F)(F)F)c2)cc(OC)c1OC	11.9%	8.6%	12.7%	-4.6%	?	13µM*
O=[N+]([O-])c1cc(C(F)(F)F)ccc1Sc1nccn1Cc1ccccc1	10.5%	3.7%	-9.5%	-6.7%	-19.5%	-9.3%
Cc1cccc(N2CCN(C(=O)CN3C(=O)NC4(CCCCCC4)C3=O)CC2)c1C	-23.0%	-13.0%	5.7%	1.2%	?	20.6µM*

Bioassay records (PubChem BioAssay)
